Measured values published in PubChem BioAssay AID449762 (Southern Research Specialized Biocontainment Screening …, 2010).
“And” between values parts separate entries of the source, which are not always exact repeats. Identical values can stand only once. About 1,900 (0.58%) of roughly 330,000 compounds were called active. Roughly 4% stayed inconclusive and do not appear here. These entries were drawn from the full list. Potency and affinity values are given separately. Values without a mark were called inactive. Cut-off read from the data, not from the text of the source: inconclusive = inhibition above about 70% without an active follow-up result; inactive = below that.

Assay: M. tuberculosis growth inhibition, HTS (AID 449762);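 note: bacterial growth assessed after seven days of incubation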
Settings: M. tuberculosis H37Rv growth inhibition, 7H9 media; at 25 µM; hits give high values

Row | SMILES | inhibition
1 | CCN(C(=O)Cc1c(C(=O)O)n(C)c2ccccc12)c1cc(OC)ccc1OC | -7.09%
2 | C/C=C(\C)C(=O)Nc1cccc(C2=NOC3(C2)C[C@@H](C(N)=O)N(C(=O)c2cc([N+](=O)[O-])cc([N+](=O)[O-])c2C)C3)c1 (some centres undefined) | -8.05%
3 | C/C=C(/C)C(=O)Nc1cccc(C2=NOC3(C2)C[C@H](C(N)=O)N(C(=O)c2ccccc2)C3)c1 (some centres undefined) | -2.03%
4 | COc1ccc(N2CC(C(=O)N3CCN(Cc4ccc5c(c4)OCO5)CC3)CC2=O)cc1 (centres undefined) | -6.83%
5 | COc1ccc(/C=C2\CCCC3C2=NN(C(=O)CSc2ncn[nH]2)C3c2ccc(OC)cc2)cc1 (centres undefined) | 8.82%
6 | O=c1cc(CNc2cc(C(F)(F)F)cc(C(F)(F)F)c2)nc2sccn12 | 3.54%
7 | COC(=O)CN(c1ccc2c(c1)OCCO2)S(=O)(=O)c1ccccc1 | -5.06%
8 | COc1ccc2c(c1)c(C(C)=O)c(C)n2CCc1ccccc1 | -7.55%
9 | CC(=O)c1c(C)n(Cc2ccccc2)c2ccc(O)cc12 | -1.54%
10 | Cn1cc(CNC(=O)c2cc(COc3ccc4c(c3)CCCC4)on2)cn1 | 7.16%
11 | CN(C)c1oc(/C=C/c2ccccc2)nc1C#N | 2.83%
12 | Cc1ccc(C(=O)NC(C)C2CCCO2)o1 (centres undefined) | -14.8%
13 | Cc1ccc(S(=O)(=O)N2CCCCC2C(=O)N2CCN(C)CC2)cc1 (centres undefined) | -3.69%
14 | CN(C)c1cccc(/C=C(\C#N)c2ccccc2)c1 | 11.4%
15 | CC1=CC(=O)c2ccccc2C1=O | -6.06% and 0.39%
16 | CC(C)(C=O)C1=CC(=O)c2ccccc2C1=O | -5.62%
17 | COc1ccccc1-n1c(CNC(=O)c2ccco2)nnc1SCC(=O)Nc1cc(C)ccc1C | -9.93%
18 | CCCCCCNc1nc(-c2ccc(OC)cc2)c(CCC(=O)O)s1 | 31%
19 | COc1ccc(CCNc2ncnc3c2[nH]c2cc(OC)c(OC)cc23)cc1OC | -4.75%
20 | COc1ccc(CNc2ncnc3c2[nH]c2ccccc23)cc1 | 59.2%
21 | Fc1ccc2[nH]c3c(NCCN4CCOCC4)ncnc3c2c1 | 1.25%
22 | Cc1ccc2[nH]c3c(NCc4ccccc4)ncnc3c2c1 | 67.8%
23 | C=CCn1c(SCC(=O)c2c(N)n(CCC)c(=O)n(C)c2=O)nc2sc(CC)cc2c1=O | 0.69%
24 | CSc1ccc(/C=C/C(=O)OCC(=O)c2ccc[nH]2)cc1 | 5.61%
25 | O=C(O)CC(C(=O)NCc1ccccc1)C1CCCO1 (centres undefined) | -7.82%

Row | SMILES | inhibition
26 | COc1cc(NC(=O)c2ccnnc2)cc(C(=O)Nc2cccc(C(F)(F)F)c2)c1 | 42.8%
27 | COc1cc(NC(=O)c2cnc(N)o2)cc(C(=O)Nc2cccc(C(F)(F)F)c2)c1 | 2.04%
28 | Cc1ccc(C)c(N2CCN(S(=O)(=O)c3c(C)[nH]c(C)c3C(=O)N3CCCCC3)CC2)c1 | -4.36%
29 | Cc1cc(C(=O)COc2ccccc2C(N)=O)c(C)n1CC1CCCO1 (centres undefined) | -7.82%
30 | Cc1cc(C(=O)COc2ccccc2C(N)=O)c(C)n1C | -2.03%
31 | O=C(O)/C=C\C(=O)Nc1ccccc1N1CCN(c2ccccc2)CC1 | -0.24%
32 | O=C(CSc1nnc2c(n1)[nH]c1ccccc12)Nc1ccc2c(c1)OCO2 | 0.35%
33 | COc1cc(CC(=O)N/N=C/c2ccc([N+](=O)[O-])cc2)c([N+](=O)[O-])cc1OC | 2.69%
34 | CCSc1nnc(NC(=O)CCCOc2ccc(C)cc2)s1 | 1.29%
35 | CCC(C)NC(=S)Nc1ccc(F)cc1 (centres undefined) | -4.81%
36 | CCC(C)NS(=O)(=O)c1ccc(NS(C)(=O)=O)cc1 (centres undefined) | 4.07%
37 | O=C(Cc1cccs1)NCc1cccc(CNC(=O)Cc2cccs2)c1 | 1.18%
38 | COc1ccc(C2NCc3ccccc3-n3cccc32)cc1 (centres undefined) | -8.78%
39 | N#Cc1ccc(C(=O)NCCCSc2ccccc2)cc1 | -3.48%
40 | CCC(C)N1CC(=O)N2C(c3ccc(OC)cc3OC)c3[nH]c4ccccc4c3C[C@H]2C1=O (some centres undefined) | 6.67%
41 | CCOc1ccc(OCCC(=O)OCC(=O)NC2CCCC2)cc1 | 4.34%
42 | COc1ccc(-c2csc(NC(C)c3nc4cc(Cl)c(Cl)cc4n3CCCO)n2)cc1 (centres undefined) | 35.7%
43 | CCCn1c(C(C)Nc2nc(-c3ccc(C)cc3)cs2)nc2cc(Cl)c(N3CCCCC3)cc21 (centres undefined) | 44.2%
44 | Cc1ccc(CN2CCC(c3cc(-c4cccs4)n[nH]3)CC2)cc1 | 42.8%
45 | COc1ccc(OC)c(-c2cc(C3CCN(C(=O)OC(C)(C)C)CC3)[nH]n2)c1 | -1.26%
46 | CCOC(=O)CN1CCC(c2cc(-c3ccc(Cl)cc3)n[nH]2)CC1 | 0.17%
47 | CC(C)(C)OC(=O)N1CCC(c2cc(-c3cccs3)n[nH]2)CC1 | 10.2%
48 | COc1ccc(-c2cc(C3CCN(CC(O)C(F)(F)F)CC3)[nH]n2)cc1 (centres undefined) | 7.78%
49 | COc1ccc(-c2cc(C3CCN(Cc4ccc([N+](=O)[O-])cc4)CC3)[nH]n2)cc1 | 39.6%
